# PubChem BioAssay (Tox21)
# Where “and” joins values, the source holds several entries; their conditions need not be identical. Equal entries are not always repeated. Records with an inconclusive call do not appear. Where a call stands in place of a potency, no number is given. A structure can be active in one record and inactive in another. Calls of active or inactive are those of the source. Calls come from the whole dose curve; as a rule, active = well fitted curve in the direction sought with a large enough effect in the repeat runs; inconclusive = weak or mixed curves; inactive = no such curve, though single readings can be large; an effect the other way counts as inactive or inconclusive.
# What was measured:
# [1] = Caspase-3/7 induction in HepG2 cells by small molecules, qHTS assay (AID 1346978); note: nearly all actives have a fitted effect of over 15% in size; note: potency is the fitted concentration of half-maximal effect
# Outline: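 Caspase-3/7 induction was measured by Caspase-Glo 3/7 luminescence (30 min, room temperature) after a 17 hr compound exposure of wild-type HepG2 cells seeded at 2,000 per well and pre-incubated 5 hr.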
# [2] = Caspase-3/7 induction in CHO-K1 cells by small molecules, qHTS cell viability counter screen (AID 1346979); note: nearly all actives have a fitted effect of over 35% in size; note: potency is the fitted concentration of half-maximal effect
# Outline: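 To flag cytotoxic compounds, treated CHO-K1 wild-type cells were given CellTiter-Fluor at 16hr and read fluorescently after 1hr at 37C; the caspase-3/7 luminescence was measured in these same wells.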
# [3] = Caspase-3/7 induction in CHO-K1 cells by small molecules, qHTS assay (AID 1346980); note: nearly all actives have a fitted effect of over 15% in size; note: potency is the fitted concentration of half-maximal effect
# Outline: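 Luminescent Caspase-Glo 3/7 read (30min, room temperature) quantified apoptosis induction. Cells were wild-type CHO-K1, treated with compound for 17hr at 37 C and 5% CO2.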
# [4] = Caspase-3/7 induction in HepG2 cells by small molecules, qHTS cell viability counter screen (AID 1346981); note: nearly all actives have a fitted effect of over 30% in size; note: potency is the fitted concentration of half-maximal effect
# Outline: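 In this quantitative HTS counter screen, compounds delivered in DMSO were left on unmodified HepG2 cells for 16 hr at 37 C. Viability was then determined fluorometrically with CellTiter-Fluor, in parallel with caspase-3/7 induction in the same wells.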
# [5] = target: Nuclear receptor subfamily 1 group I member 2 (Homo sapiens) (UniProt O75469); assay: Human pregnane X receptor (PXR) small molecule agonists, qHTS assay (AID 1346982); note: nearly all actives have a fitted effect of over 35% in size; note: potency is the fitted concentration of half-maximal effect
# Outline: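 Reporter HepG2 cells expressing PXR-Luc are cultured in charcoal-stripped FBS (5%), treated with compounds for 24 hr at 37 C, and assayed by ONE-Glo luminescence after 30 min at room temperature.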
# [6] = target: Nuclear receptor subfamily 1 group I member 2 (Rattus norvegicus) (UniProt Q9R1A7); assay: Rat pregnane X receptor (rPXR) activation by small molecules, qHTS assay (AID 1346983); details: rPXR luciferase reporter cells, One-Glo luminescence, 24 h; stronger effect = higher value; note: nearly all actives have a fitted effect of over 20% in size
# Outline: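 Luminescent readout (One-Glo luciferase, 30 min room temperature) followed 24 hr compound treatment at 37 C of rPXR cells plated 2,000 per well and preincubated 5hr; qHTS format with compounds delivered in DMSO.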
# [7] = target: Nuclear receptor subfamily 1 group I member 2 (Homo sapiens) (UniProt O75469); assay: CYP3A4 induction through human pregnane X receptor (PXR) by small molecules, qHTS assay (AID 1346984); note: nearly all actives have a fitted effect of over 40% in size
# Outline: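 Induction measured in HepG2-based DPX-2 cells co-expressing human PXR and a CYP3A4 promoter-driven luciferase. After a 24-hour compound exposure, cells received CYP3A4 luciferin substrate at 3uM final for 3 hours, and light output was then recorded.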
# [8] = target: Nuclear receptor subfamily 1 group I member 2 (Homo sapiens) (UniProt O75469); assay: Human pregnane X receptor (PXR) activation by small molecules, qHTS assay (AID 1346985); note: nearly all actives have a fitted effect of over 40% in size; note: potency is the fitted concentration of half-maximal effect
# Outline: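 DPX-2 cells (HepG2 co-transfected with a PXR response element and a CYP3A4-promoter luciferase construct) were seeded at 2,000 per well, rested 5 hr at 37C, then exposed to DMSO-dissolved compounds for 24 hr. Activation was read as luciferase luminescence.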
# [9] = target: Cytochrome P450 2D6 (Homo sapiens) (UniProt P10635); assay: Cytochrome P450 Family 2 Subfamily D Member 6 (CYP2D6) small molecule antagonists: luciferase reporter qHTS assay (AID 1671196); note: nearly all actives have a fitted effect of over 50% in size; note: potency is the fitted concentration of half-maximal effect
# Outline: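 Test chemicals meet CYP2D6 plus proluciferin substrate (10 min, RT); NADPH regenerating solution then drives turnover for 1 h. Detection reagent halts the reaction; luminescence measured after 20 min.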
# [10] = target: Cytochrome P450 2C19 (Homo sapiens) (UniProt P33261); assay: Cytochrome P450 Family 2 Subfamily C Member 19 (CYP2C19) small molecule antagonists: luciferase reporter qHTS assay (AID 1671197); note: nearly all actives have a fitted effect of over 65% in size; note: potency is the fitted concentration of half-maximal effect
# Outline: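 Quantitative high-throughput screen of the Tox21 library using CYP2C19 with proluciferin substrate. Reaction: NADPH regeneration, 37C, 1 h, after 10 min compound preincubation at room temperature. Readout: luminescence.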
# [11] = target: Cytochrome P450 2C9 (Homo sapiens) (UniProt P11712); assay: Cytochrome P450 Family 2 Subfamily C Member 9 (CYP2C9) small molecule antagonists: luciferase reporter qHTS assay (AID 1671198); note: nearly all actives have a fitted effect of over 50% in size; note: potency is the fitted concentration of half-maximal effect
# Outline: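 Enzyme-substrate mix preincubated with compound 10 min at room temperature; reaction started with NADPH regeneration solution, 1 h 37C. Luminescent luciferin product read after 20 min detection reagent.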
# [12] = target: Cytochrome P450 1A2 (Homo sapiens) (UniProt P05177); assay: Cytochrome P450 Family 1 Subfamily A Member 2 (CYP1A2) small molecule antagonists: luciferase reporter qHTS assay (AID 1671199); note: nearly all actives have a fitted effect of over 50% in size; note: potency is the fitted concentration of half-maximal effect
# Outline: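 Steps: enzyme-substrate mix dispensed; test compounds and furafylline control pinned in; 10 min room temperature; NADPH regeneration solution added, 1 h; reaction stopped with luciferin detection reagent; luminescence read after 20 min.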
# [13] = target: Voltage-gated inwardly rectifying potassium channel KCNH2 (Homo sapiens) (UniProt Q12809); assay: Human Ether-a-go-go-Related Gene (hERG) channel small molecule antagonists: fluorescence cell-based qHTS assay (AID 1671200); note: nearly all actives have a fitted effect of over 50% in size; note: potency is the fitted concentration of half-maximal effect
# Outline: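 Measured: Tl+ flux via fluorescence (480/540 nm) in hERG-expressing U2OS cells after 1 h dye loading at room temperature.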
# [14] = target: Cytochrome P450 3A4 (Homo sapiens) (UniProt P08684); assay: Cytochrome P450 Family 3 Subfamily A Member 4 (CYP3A4) small molecule antagonists: luciferase reporter qHTS assay (AID 1671201)
# Outline: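 Setup: enzyme-substrate mix, compound pin transfer, 10 min RT. Reaction: NADPH regeneration solution, 1 h RT. Readout: detection reagent stops turnover, luminescence measured after 20 min, expressed in relative luminescence units.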
# Sequence of Cytochrome P450 1A2 (Homo sapiens) (P05177 whole entry, looked up): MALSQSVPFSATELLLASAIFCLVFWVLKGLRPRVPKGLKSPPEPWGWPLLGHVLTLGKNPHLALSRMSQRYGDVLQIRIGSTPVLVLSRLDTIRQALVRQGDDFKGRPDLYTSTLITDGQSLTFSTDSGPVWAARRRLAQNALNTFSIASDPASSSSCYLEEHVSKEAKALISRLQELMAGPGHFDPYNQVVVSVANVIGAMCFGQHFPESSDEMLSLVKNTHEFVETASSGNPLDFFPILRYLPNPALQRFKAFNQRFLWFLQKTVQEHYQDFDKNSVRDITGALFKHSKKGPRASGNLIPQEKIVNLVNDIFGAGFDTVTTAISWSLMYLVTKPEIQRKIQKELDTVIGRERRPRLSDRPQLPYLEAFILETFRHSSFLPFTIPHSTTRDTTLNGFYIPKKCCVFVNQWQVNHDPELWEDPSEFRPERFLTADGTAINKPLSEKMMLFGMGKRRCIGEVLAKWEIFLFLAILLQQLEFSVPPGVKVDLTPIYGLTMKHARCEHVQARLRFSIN
# Sequence of Cytochrome P450 2C19 (Homo sapiens) (P33261 whole entry, looked up): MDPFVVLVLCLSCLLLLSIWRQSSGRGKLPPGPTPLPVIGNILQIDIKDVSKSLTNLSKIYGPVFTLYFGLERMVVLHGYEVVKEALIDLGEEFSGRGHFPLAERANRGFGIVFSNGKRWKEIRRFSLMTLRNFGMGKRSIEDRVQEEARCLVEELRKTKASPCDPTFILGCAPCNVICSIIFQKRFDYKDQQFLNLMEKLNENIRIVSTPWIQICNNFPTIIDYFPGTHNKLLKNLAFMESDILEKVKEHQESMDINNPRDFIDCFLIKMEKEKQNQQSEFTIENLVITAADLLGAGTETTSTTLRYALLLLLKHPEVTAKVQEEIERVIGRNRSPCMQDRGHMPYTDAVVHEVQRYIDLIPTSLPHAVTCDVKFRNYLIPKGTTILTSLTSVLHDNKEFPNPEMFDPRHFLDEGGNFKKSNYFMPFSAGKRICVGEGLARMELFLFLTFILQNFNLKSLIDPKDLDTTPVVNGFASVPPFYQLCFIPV
# Sequence of Cytochrome P450 3A4 (Homo sapiens) (P08684 whole entry, looked up): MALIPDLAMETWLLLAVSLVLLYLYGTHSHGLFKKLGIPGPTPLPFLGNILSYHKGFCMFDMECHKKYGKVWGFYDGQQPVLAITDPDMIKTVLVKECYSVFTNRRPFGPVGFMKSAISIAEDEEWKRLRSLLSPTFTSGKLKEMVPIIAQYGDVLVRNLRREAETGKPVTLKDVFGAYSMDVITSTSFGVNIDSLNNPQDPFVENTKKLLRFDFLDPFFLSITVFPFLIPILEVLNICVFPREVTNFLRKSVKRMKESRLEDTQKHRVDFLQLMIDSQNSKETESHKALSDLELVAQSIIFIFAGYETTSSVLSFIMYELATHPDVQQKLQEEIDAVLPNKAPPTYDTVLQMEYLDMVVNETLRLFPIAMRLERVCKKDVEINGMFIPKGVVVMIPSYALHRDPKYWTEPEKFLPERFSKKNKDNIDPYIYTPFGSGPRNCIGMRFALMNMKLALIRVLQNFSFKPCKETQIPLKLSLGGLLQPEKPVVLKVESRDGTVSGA
# Sequence of Cytochrome P450 2D6 (Homo sapiens) (P10635 whole entry, looked up): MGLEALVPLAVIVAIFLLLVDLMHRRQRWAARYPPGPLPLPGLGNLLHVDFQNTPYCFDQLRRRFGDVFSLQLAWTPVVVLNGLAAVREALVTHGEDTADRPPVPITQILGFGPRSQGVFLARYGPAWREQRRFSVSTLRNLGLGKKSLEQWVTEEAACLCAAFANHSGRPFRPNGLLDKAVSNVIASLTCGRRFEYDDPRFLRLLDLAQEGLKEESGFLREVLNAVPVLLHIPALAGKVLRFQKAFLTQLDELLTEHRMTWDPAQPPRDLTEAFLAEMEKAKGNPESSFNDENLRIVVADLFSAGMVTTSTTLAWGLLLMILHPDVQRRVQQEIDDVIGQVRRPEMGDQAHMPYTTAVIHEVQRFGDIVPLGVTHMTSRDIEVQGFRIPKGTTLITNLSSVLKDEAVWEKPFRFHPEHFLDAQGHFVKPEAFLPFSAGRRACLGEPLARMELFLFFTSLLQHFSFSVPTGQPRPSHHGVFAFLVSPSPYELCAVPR
# Sequence of Voltage-gated inwardly rectifying potassium channel KCNH2 (Homo sapiens) (Q12809 whole entry, looked up): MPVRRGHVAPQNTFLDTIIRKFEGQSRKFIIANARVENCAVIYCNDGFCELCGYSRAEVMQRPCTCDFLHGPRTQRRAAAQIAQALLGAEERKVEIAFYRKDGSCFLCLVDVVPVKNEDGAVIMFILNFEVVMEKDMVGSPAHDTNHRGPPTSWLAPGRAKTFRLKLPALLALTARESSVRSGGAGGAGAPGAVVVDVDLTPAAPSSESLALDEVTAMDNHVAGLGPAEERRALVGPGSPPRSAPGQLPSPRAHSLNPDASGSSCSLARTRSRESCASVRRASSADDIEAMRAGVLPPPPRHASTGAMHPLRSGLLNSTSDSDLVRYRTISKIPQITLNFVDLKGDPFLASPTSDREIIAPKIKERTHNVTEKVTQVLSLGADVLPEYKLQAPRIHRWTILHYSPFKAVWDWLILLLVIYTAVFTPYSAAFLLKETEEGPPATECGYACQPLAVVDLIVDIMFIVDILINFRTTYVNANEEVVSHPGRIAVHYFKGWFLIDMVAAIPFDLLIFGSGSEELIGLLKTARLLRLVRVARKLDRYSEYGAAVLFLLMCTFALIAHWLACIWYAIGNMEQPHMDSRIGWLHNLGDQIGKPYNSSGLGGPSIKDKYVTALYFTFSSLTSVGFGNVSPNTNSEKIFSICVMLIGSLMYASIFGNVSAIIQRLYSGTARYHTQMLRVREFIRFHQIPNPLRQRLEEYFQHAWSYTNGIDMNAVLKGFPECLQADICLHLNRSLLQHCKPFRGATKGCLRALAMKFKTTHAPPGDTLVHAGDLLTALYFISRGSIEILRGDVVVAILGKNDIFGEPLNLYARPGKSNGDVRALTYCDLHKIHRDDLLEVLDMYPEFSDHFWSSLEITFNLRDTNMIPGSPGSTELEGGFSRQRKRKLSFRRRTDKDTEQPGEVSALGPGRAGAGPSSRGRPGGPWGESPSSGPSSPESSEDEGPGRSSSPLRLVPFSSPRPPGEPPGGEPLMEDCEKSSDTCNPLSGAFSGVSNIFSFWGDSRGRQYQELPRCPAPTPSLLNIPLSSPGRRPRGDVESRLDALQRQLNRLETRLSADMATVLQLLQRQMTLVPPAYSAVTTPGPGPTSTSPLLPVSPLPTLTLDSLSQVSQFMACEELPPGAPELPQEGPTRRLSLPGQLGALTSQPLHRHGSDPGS
# Sequence of Nuclear receptor subfamily 1 group I member 2 (Homo sapiens) (O75469 whole entry, looked up): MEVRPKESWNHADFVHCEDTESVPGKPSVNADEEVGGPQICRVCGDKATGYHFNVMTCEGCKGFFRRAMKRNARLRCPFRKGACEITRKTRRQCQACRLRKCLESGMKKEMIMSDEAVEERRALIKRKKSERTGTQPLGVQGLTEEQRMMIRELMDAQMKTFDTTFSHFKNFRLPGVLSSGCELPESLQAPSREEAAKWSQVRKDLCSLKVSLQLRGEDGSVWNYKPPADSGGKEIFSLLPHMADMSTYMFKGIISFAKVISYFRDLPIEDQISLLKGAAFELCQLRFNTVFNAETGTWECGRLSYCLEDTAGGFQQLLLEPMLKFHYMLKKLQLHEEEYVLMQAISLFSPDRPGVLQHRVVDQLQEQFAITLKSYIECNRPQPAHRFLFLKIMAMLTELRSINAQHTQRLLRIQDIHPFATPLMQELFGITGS
# Sequence of Nuclear receptor subfamily 1 group I member 2 (Rattus norvegicus) (Q9R1A7 whole entry, looked up): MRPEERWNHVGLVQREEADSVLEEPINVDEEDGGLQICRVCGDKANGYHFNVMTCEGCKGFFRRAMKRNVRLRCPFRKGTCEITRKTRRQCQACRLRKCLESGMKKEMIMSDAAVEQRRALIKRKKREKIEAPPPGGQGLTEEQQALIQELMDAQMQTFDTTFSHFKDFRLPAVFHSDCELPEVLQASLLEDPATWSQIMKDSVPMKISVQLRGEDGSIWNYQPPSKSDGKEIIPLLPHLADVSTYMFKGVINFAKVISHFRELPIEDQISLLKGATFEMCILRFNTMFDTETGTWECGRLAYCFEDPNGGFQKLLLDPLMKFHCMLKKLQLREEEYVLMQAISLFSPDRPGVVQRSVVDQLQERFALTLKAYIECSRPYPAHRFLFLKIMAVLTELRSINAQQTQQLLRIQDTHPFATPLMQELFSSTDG
# Sequence of Cytochrome P450 2C9 (Homo sapiens) (P11712 whole entry, looked up): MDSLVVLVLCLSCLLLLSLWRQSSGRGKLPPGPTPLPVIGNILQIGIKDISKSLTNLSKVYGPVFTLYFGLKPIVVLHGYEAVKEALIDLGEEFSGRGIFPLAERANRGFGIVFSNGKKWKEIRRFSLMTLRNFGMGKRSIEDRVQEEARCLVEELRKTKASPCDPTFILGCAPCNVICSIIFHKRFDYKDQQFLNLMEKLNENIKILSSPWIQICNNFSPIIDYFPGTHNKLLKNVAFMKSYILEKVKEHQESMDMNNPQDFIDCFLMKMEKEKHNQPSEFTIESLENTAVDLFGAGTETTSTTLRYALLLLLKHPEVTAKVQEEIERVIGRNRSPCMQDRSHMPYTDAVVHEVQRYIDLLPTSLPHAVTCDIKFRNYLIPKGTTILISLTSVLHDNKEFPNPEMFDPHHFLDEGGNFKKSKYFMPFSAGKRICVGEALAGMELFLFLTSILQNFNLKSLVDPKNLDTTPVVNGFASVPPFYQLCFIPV
SMILES,Potency [1],Potency [2],Potency [3],Potency [4],Potency [5],max activation [6],Potency [7],Potency [8],Potency [9],Potency [10],Potency [11],Potency [12],Potency [13],Potency [14]
COc1ccc(CCN2CCC(Nc3nc4ccccc4n3Cc3ccc(F)cc3)CC2)cc1,7.86 µM (active),7.86 µM (active) and 23.7 µM (active),11.1 µM (active),–,–,–,–,–,–,–,–,–,–,–
COc1nc(C)nc(Cl)c1NC1=NCCN1,inactive,inactive,inactive,inactive,inactive,-0.617% (inactive),inactive,inactive,inactive,inactive,inactive,inactive,inactive,inactive
c1ccc2n[nH]nc2c1,inactive,inactive,inactive,inactive,inactive,–,–,–,inactive,inactive,inactive,inactive,inactive,–
CC(C)CCCCCCc1ccc(O)cc1,55.4 µM (active) and 68.6 µM (active),44 µM (active) and 61.1 µM (active),24.8 µM (active),55.4 µM (active),22.1 µM (active) and 9.69 µM (active),-6.01% (inactive),inactive,28.2 µM (active),40.6 µM (active) and inactive,3.62 µM (active) and 4.48 µM (active),9.1 µM (active) and 12.6 µM (active),28.8 µM (active),39.6 µM (active),–
[Cl][In]([Cl])[Cl],inactive,inactive,inactive,inactive,inactive,-5.91% (inactive),inactive,inactive,inactive,inactive and 35.6 µM (active),inactive,37.7 µM (active),inactive,–
CC(C(O)c1ccc(O)cc1)N1CCC(Cc2ccccc2)CC1 (stereo not drawn),inactive,inactive,inactive,inactive,inactive,-2.92% (inactive),–,inactive,–,–,inactive,inactive,6.01 µM (active),–
Oc1ccc(Cl)cc1Cc1cc(Cl)ccc1O,inactive,44.1 µM (active) and 38.6 µM (active) and 29.8 µM (active),inactive,55.5 µM (active),22.1 µM (active) and 27.3 µM (active),-2.03% (inactive),–,inactive,–,3.62 µM (active) and 2.83 µM (active) and 3.09 µM (active),8.11 µM (active) and 5.64 µM (active) and 4.9 µM (active),36.2 µM (active) and 39.9 µM (active) and 15.5 µM (active),inactive,–
O=C(O)c1cccc(C(=O)O)c1,inactive,inactive,inactive,inactive,inactive,–,–,–,inactive,inactive,inactive,–,inactive,–
O=C(Oc1ccccc1)c1ccccc1O,inactive,inactive,inactive,inactive,inactive,–,–,–,inactive,inactive,35.6 µM (active) and 24.5 µM (active),35.7 µM (active) and 35.6 µM (active) and 28.8 µM (active),inactive,inactive
CO[Si](OC)(OC)c1ccccc1,inactive,inactive,inactive,inactive,inactive,–,–,–,inactive,inactive,inactive,–,inactive,–
CC(C)(C)c1cc(C(C)(C)C)c(O)c(C(C)(C)C)c1,inactive,inactive,inactive,inactive,68.6 µM (active) and inactive,–,–,–,inactive,inactive,inactive and 35.6 µM (active),inactive,7.76 µM (active),inactive
CC(C)(C)NCC(O)COc1ccccc1OCC1CCCO1 (stereo not drawn),inactive,inactive,inactive,inactive,inactive,–,–,–,2.75 µM (active),inactive,inactive,inactive,inactive,inactive
CC1COC(=O)O1 (stereo not drawn),inactive,inactive,inactive,inactive,inactive,–,–,–,inactive,inactive,inactive,inactive,inactive,inactive
C1COC(NC(C2CC2)C2CC2)=N1,inactive,inactive,inactive,inactive,inactive,–,–,–,15.5 µM (active),inactive,inactive,inactive,inactive,inactive
Cc1occc(=O)c1OC(=O)C(C)C,inactive,inactive,inactive,inactive,inactive,–,–,–,inactive,inactive,inactive,inactive,inactive,inactive
